Source: PubChem BioAssay (National Center for Advancing Translational Sciences (NCATS))
DT40 TDP1 CPT = DT40-hTDP1 cell growth loss with CPT; chicken DT40 Tdp1-/-;hTDP1 cells + 20 nM CPT, ATP luminescence, 48 h; Potency, µM (highest dose often 46.2 µM), for the others: top-dose activity change, negative = growth inhibition, hits mostly inhibitors; hit rate 12% among 420,000; note: potency is the fitted concentration of half-maximal effect; nearly all actives have a fitted effect of over 55% in size
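Chicken DT40 Tdp1-/- cells stably complemented with human TDP1 were seeded at 400 cells/well in medium containing 20 nM camptothecin, exposed to pin-transferred compounds, and grown at 37 °C for at least 48 hr. Viability was read as ATP luminescence.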
Six1-Eya2 blk = blocks human Six1 binding to Eya2. Q15475+O00167. AlphaScreen GST-Six1/His-Eya2 binding, biochemical; active compounds read low. activity change, % (concentration not given with the values). hit rate 0.56% among 360,000. AID 651725; in the data active = activity change below about -65%; inconclusive = mostly about -30% to -63%
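AlphaScreen luminescence read after one hour at 37 °C in darkness. Pin-transferred compounds met GST-Six1 and His-Eya2 protein (5X stock 250 nM/500 nM) plus glutathione donor and Ni-chelate acceptor beads (5X, 50 ug/mL).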
CtBP-E1A blk = inhibitors of CtBP/E1A interaction; AlphaScreen GST-E1A/His-CtBP binding, 1536-well; active compounds read low; activity change, % (concentration not given with the values); hit rate 0.49% among 340,000; in the data active = activity change below about -65%; inconclusive = mostly about -30% to -63%
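Homogeneous bead-based format: GST-tagged E1A captured on glutathione donor beads, His-tagged CtBP on nickel acceptor beads; compounds precede bead addition by 2 h at 37 °C.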
TDP1 block = TDP1 (human) enzyme inhibition. Potency, µM (top dose mostly 130 µM), for the others: at the highest dose activity change, negative = inhibition, actives largely listed as inhibitors. recombinant TDP1, AlphaScreen DNA substrate cleavage. Q9NUW8. hit rate 0.28% among 350,000; note: potency is the fitted concentration of half-maximal effect; nearly all actives have a fitted effect of over 40% in size
Target sequence (Q9NUW8 whole entry, looked up): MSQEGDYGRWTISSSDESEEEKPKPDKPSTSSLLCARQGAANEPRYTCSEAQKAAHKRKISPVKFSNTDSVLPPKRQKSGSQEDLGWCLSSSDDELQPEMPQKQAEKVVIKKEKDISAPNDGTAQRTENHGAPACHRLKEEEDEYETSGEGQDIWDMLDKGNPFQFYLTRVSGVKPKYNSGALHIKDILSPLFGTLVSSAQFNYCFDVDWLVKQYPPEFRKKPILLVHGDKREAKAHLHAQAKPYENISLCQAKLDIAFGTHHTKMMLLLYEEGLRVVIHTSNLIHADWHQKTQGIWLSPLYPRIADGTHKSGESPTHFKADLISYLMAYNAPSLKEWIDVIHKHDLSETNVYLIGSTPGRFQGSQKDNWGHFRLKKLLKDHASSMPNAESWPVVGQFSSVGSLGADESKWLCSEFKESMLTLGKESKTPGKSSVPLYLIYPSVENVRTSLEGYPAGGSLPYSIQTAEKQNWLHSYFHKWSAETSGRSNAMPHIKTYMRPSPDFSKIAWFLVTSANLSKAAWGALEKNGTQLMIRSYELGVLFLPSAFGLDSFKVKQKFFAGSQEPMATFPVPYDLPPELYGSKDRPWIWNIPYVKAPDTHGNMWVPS
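Enzyme-compound mixtures sat 15 min at room temperature, followed by a 5 min reaction with 15 nM final substrate and 10 min with AlphaScreen beads. Recombinant human Tdp1 was used at 1 nM final.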
DT40 TDP1 no CPT = qHTS for Inhibitors of human tyrosyl-DNA phosphodiesterase 1 (TDP1): qHTS in cells in absence of CPT; Potency, µM (top dose mostly 46.2 µM), without a hit: top-dose activity change, negative = growth inhibition, most hits filed as inhibitors; DT40 Tdp1-/- hTDP1 cells, no CPT, ATP luminescence, 48 h; hit rate 15% among 420,000; note: potency is the fitted concentration of half-maximal effect; nearly all actives have a fitted effect of over 55% in size
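Chicken DT40 Tdp1-/- cells stably complemented with human TDP1 were seeded at 400 cells/well with DMSO in place of 20 nM camptothecin. After compound pinning, cells grew at least 48 hr at 37 °C; viability read by CellTiter-Glo luminescence.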
IL1B secr inh = blocks inflammasome-driven IL-1 beta release; THP-1 LPS/ATP IL-1B secretion, AlphaLISA, 16 h; active compounds read low; activity change, % at 57.5 µM; hit rate 4.7% among 360,000; in the data active = activity change below about -50%; inconclusive = mostly about -30% to -49%
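THP-1 cells pretreated 1 hr with compounds (up to 57.5 uM final), then stimulated with LPS (250 ng/mL final) plus ATP (1.25 mM final); secreted IL-1B measured by AlphaLISA after 16 hr, decreased signal indicating inhibition.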
Active calls of the source: *; ? = inconclusive; . = no result given. Hits are enriched below; roughly 18% of the tested compounds scored in any of these assays. Unless noted, calls come from the whole dose curve; as a rule, active = well fitted curve in the direction sought with a large enough effect; inconclusive = small, poorly fitted or top-dose-only effect, or another doubt; inactive = no such curve, though single readings can be large; an effect the other way counts as inactive or inconclusive. % is set by controls: 0 for no effect and ±100 for the full control effect.

SMILES | DT40 TDP1 CPT | Six1-Eya2 blk | CtBP-E1A blk | TDP1 block | DT40 TDP1 no CPT | IL1B secr inh
N#Cc1ccccc1NC(=O)CSC1=Nc2ccccc2C2CC=NN12 (centres undefined) | 15µM* | -12 | -19 | 0% | 23µM* | 25
Cc1c(Cl)cccc1-n1nc(C)c2c(C)cc(=O)n(CC(=O)N3CCCc4ccccc43)c21 | 15µM* | . | . | 1% | 4.6µM* | .
COc1ccc(-c2cc(C(F)(F)F)nc(-n3cncn3)n2)cc1 | -15% | -9 | -17 | 4% | -27% | -11
O=C(c1c[nH]c2ccccc12)C(Cl)c1ccccc1 (centres undefined) | 23µM* | -26 | . | . | 21µM* | -73*
CC(Sc1nc(C(C)(C)C)cc(-c2ccccc2)c1C#N)C(=O)Nc1ccccc1 (centres undefined) | ? | 5 | 8 | 3% | 29µM* | 23
CN(C)c1ccc(-c2nn3c(C4CCCCC4)nnc3s2)cc1 | 16µM* | 0 | 3 | 2% | 23µM* | -16
COc1ccc(N2C(=O)/C(=C/c3ccc([N+](=O)[O-])cc3)N=C2C)c(OC)c1 | 3.7µM* | -5 | 0 | 5% | 2.1µM* | 8
CC1=NN(c2nc(C)cc(C)n2)C(=O)C1CCC(C)C (centres undefined) | ? | -4 | 11 | 8% | ? | -10
COc1cccc(CNn2c(-c3cccc(C)c3)nc3ccccc3c2=O)c1 | ? | 6 | 10 | 3% | 18µM* | -71*
COc1ccccc1NC(=O)C(=O)/C=C(\O)c1ccccc1 | 15µM* | 1 | -3 | -1% | 15µM* | .
CC1CCC/C(=N\NC(=S)Nc2ccccc2)C1 (centres undefined) | 8.2µM* | -19 | -12 | 10% | 10µM* | -26
CN1CCN(Cc2cc(COCc3ccccc3)c3cccnc3c2O)CC1 | 3.3µM* | -89* | -94* | 11% | 3.3µM* | -97*
CCCn1c2ccccc2c2cnn(CC(=O)NC3CCCC(C)C3C)c(=O)c21 (centres undefined) | ? | -1 | . | 0% | 2.1µM* | -5
CC(C)CC(=O)NC(=S)NNC(=O)c1ccc([N+](=O)[O-])cc1 | 18µM* | -11 | -15 | -1% | 15µM* | 33
COc1ccc(/C=C/C(=O)Nc2ccncc2)cc1OC | -20% | 8 | 1 | -6% | -24% | -22
COc1cc(N=CC2=C(O)c3ccccc3C2=O)cc(OC)c1 | -7% | 3 | 0 | 2% | -26% | 0
COC(=O)C(=NNc1c(C)n(C)n(-c2ccccc2)c1=O)C(=O)OC | 0% | -10 | -15 | 5% | -17% | -7
S=C(NCCCc1ccccc1)NC1CCCCC1 | ? | -1 | 1 | 5% | ? | -89*
Cc1ccc(NC(=O)c2cccnc2)c([N+](=O)[O-])c1 | 18µM* | -5 | 0 | . | 18µM* | ?
CC(C)CCN1C(=O)c2ccccc2C1c1nnnn1-c1ccc2c(c1)OCCO2 (centres undefined) | 23µM* | -1 | 3 | . | 16µM* | -4
COCc1c(C(=O)N2CCN(c3ncccn3)CC2)oc2ccccc12 | 15µM* | 0 | 10 | -1% | ? | 10
O=C(CCNC(=O)c1ccc(Cl)cc1)Nc1cc(C(F)(F)F)ccc1N1CCOCC1 | 26µM* | 0 | 1 | . | 23µM* | -13
COc1cc(-c2nnc(CSc3nnc(Nc4ccc(C(C)C)cc4)s3)o2)cc(OC)c1OC | 5.8µM* | -24 | -29 | 5% | 5.8µM* | -11
COc1ccc(CN2CCN(CC3CC3)CC2CCO)c(C)c1C (centres undefined) | ? | 1 | 13 | 2% | -12% | -3
COc1ccc(-c2cccc(NC(=O)c3ccco3)c2)nn1 | ? | -27 | -18 | . | 26µM* | -10
SMILES | DT40 TDP1 CPT | Six1-Eya2 blk | CtBP-E1A blk | TDP1 block | DT40 TDP1 no CPT | IL1B secr inh
COc1ccc(C(=O)Nc2ccc(C(=O)N3CCOCC3)cc2)cc1OC | -17% | -3 | -9 | -4% | -11% | 7
O=C(COC(=O)/C=C/c1cccc(F)c1)NC1CCCC1 | ? | 4 | 1 | -1% | -15% | 3
CSCC(C)N1CCC(n2nccc2NC(=O)CCOc2ccccc2)CC1 (centres undefined) | 25% | -2 | -6 | 5% | 25% | -10
CO/N=C(\C(=O)N[C@@H]1C(=O)N2C(C(=O)O)=C(COC(C)=O)CS[C@H]12)c1csc(N)n1 | . | . | . | -12% | . | .
CC(=O)c1ccc2noc(-c3ccccc3)c2c1 | -9% | 11 | 0 | -3% | -12% | ?
CSc1ccc(/C=C/c2nc3ccccc3n2S(=O)(=O)c2ccc(F)c(C)c2)cc1 | 18µM* | . | . | 8% | 21µM* | .
Cc1cc(C)c(S(=O)(=O)Nc2ccc(-c3cn4ccccc4n3)cc2)c(C)c1 | ? | ? | ? | 5% | ? | ?
O=C(CN(Cc1ccccc1)S(=O)(=O)c1ccc(F)cc1)NCc1ccncc1 | -15% | 4 | 3 | 4% | -5% | 30
Cc1cc([N+](=O)[O-])ccc1NC(=O)c1sc2ncn(CC(=O)N3CCOCC3)c(=O)c2c1C | ? | 3 | -15 | 0% | ? | 42
OC(c1cccc(Cl)c1)c1nc(/C=C/c2ccccc2)cs1 (centres undefined) | ? | -2 | 4 | . | ? | 24
Cc1ccc2scc(N3CCN(c4ccc(F)cc4)CC3)c(=O)c2c1 | ? | . | . | 8% | ? | .
COc1ccc(C2(CNC(=O)C(=O)Nc3ccc(F)cc3)CCCC2)cc1OC | 18µM* | . | . | -2% | 18µM* | .
COC(=O)c1ccc2nc(-c3ccc(C)cc3)c(Cc3ccc(C)cc3)n2c1 | ? | 1 | 4 | . | 16µM* | 37
Cc1ccsc1C(=O)N(Cc1nnc(-c2ccccc2Cl)o1)C1CC1 | ? | -2 | 5 | -4% | ? | -4
CN1CCN(c2ncnc3ccc(-c4ccoc4)cc23)CC1 | 12µM* | . | . | . | 23µM* | .
COc1ccc(C2c3cc(OC)c(OC)cc3CC(=O)N2c2ccc(C)c(F)c2)cc1 (centres undefined) | 3.3µM* | . | . | 10% | 3.7µM* | .
COc1ccc(C(=S)Nc2ccc(C)cc2)cc1 | -24% | 0 | -6 | 0% | -4% | -10
CC(C)N(C1=N/C(=C\c2ccco2)C(=O)N1c1ccccc1)C(C)C | 13µM* | 16 | 4 | 2% | ? | 14
Fc1ccc(-n2ncc3c(N4CCN(Cc5ccccc5)CC4)ncnc32)cc1 | -12% | . | . | 10% | -21% | .
O=S(=O)(c1ccccc1)c1nc(-c2cccc(Cl)c2)oc1N1CCOCC1 | ? | -9 | -14 | 9% | 18µM* | -19
Cc1ccc(CN2CCSc3ccc(C(=O)N4CCN(c5ccccc5)CC4)cc32)cc1 | ? | . | . | 4% | -24% | .
Cc1ccc(/C=C/c2nc3ccccc3n2S(=O)(=O)c2cccc(Cl)c2)cc1 | 13µM* | . | . | 1% | 10µM* | .
